Screens (PubChem)
Ba/F3 V617F tox – reduced viability of JAK2V617F-dependent Ba/F3 cells, primary screen, JAK2V617F inhibitor project, cell-based, Ba/F3 EpoR-JAK2V617F, luminescence. AID 1446, 2008. actives 1.1% (n = 220,000). ATP luminescence. inhibition, % at 5.6 µM;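 active = inhibition above the campaign mean plus 3 SD over all tested compounds, cut at about 24% in these data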;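 also: cytokine-independent growth of Ba/F3 cells driven by EpoR plus mutant JAK2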
aSyn 5UTR inh – MLPCN primary screen, SNCA 5' untranslated region | alpha-synuclein 5'UTR reporter, inhibitor activity | inhibition, % (tested at 7.5 µM) | actives 0.82% (n = 300,000); in the data active = inhibition above about 60%;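 also: H4 neuroglioblastoma cells stably carrying SNCA 5'UTR luciferase fusion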
BaF3 parental – parental Ba/F3 cell viability inhibition, counter-screen for JAK2V617F inhibitor project, murine pro-B, CellTiter-Glo luminescence. inhibition, % at 5.6 µM. actives 1.1% (n = 220,000). CellTiter-Glo ATP luminescence;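 active = inhibition above a per-campaign cutoff, the mean inhibition of all tested compounds plus 3 SD, cut at about 27% in these data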
APP transl inh – inhibitors of APP translation via 5'UTR reporter, primary screen, APP 5'UTR luciferase, SH-SY5Y cells | SH-SY5Y APP 5'UTR-luciferase reporter, luminescence | inhibition, % at 2 µM | actives 0.82% (n = 190,000);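 active = inhibition above a set limit, derived from the sample mean plus 3 SD, cut at about 45% in these data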
IEC-6 tox – cytotoxicity in IEC-6 intestinal epithelial cells, primary screen, cytotoxicity control for KLF5 inhibitor project, cell-based, luminescence. IEC-6 cytotoxicity, luminescence viability. inhibition, % at 5 µM. actives 0.78% (n = 290,000). AID 1825, 2009; in the data active = inhibition above about 22%
KLF5 inhibitor – KLF5 expression inhibitors, primary screen, DLD-1 cells, luminescence. DLD-1 KLF5 promoter-luciferase reporter. inhibition, % at 5 µM. actives 0.23% (n = 290,000). AID 1700, 2009;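 active = inhibition above a per-plate limit of that plate's mean compound inhibition plus 3 SD, cut at about 60% in these data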;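 also: higher means less KLF5 promoter-driven luciferase light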
Each line names hits and unclear results; the compound was inactive in the other large screens. The list is not random: actives were taken first. Their share in the collection is about 2.2%.

O=C(COc1ccc(S(=O)(=O)N2CCCC2)cc1)N1CCCCC1	none (no result: Ba/F3 V617F tox, BaF3 parental, APP transl inh)
O=C(O)/C=C/c1cccc(OCc2ccccc2)c1	none
CCOC(=O)Nc1nc(-c2ccc(Cl)cc2Cl)cs1	none
COc1ccc(/C=C/C(=O)O)cc1O	none (no result: Ba/F3 V617F tox, BaF3 parental, APP transl inh, IEC-6 tox, KLF5 inhibitor)
CCOC(=O)c1c(C)[nH]c2cc(Br)c(O)cc12	APP transl inh 55
Cc1ccc(S(=O)(=O)NC(=O)Nc2c(C)cccc2C)cc1	none (no result: Ba/F3 V617F tox, BaF3 parental, APP transl inh)
COc1ccc(N(C)C(=O)C2CCCN2S(=O)(=O)c2cccc3nsnc23)c(OC)c1 (stereo not drawn)	none (no result: Ba/F3 V617F tox, BaF3 parental, APP transl inh)
Cc1c(NC(=O)Nc2cccs2)cccc1[N+](=O)[O-]	BaF3 parental 29
Cc1ccc2nc(-c3ccccc3)cc(C(=O)N3CCc4ccccc4C3)c2c1	APP transl inh 47
CC(=O)Oc1ccc(C(=O)Nc2cc(C)on2)cc1	none (no result: Ba/F3 V617F tox, BaF3 parental, APP transl inh)
CC1(C)C(C=C(Cl)Cl)C1C(=O)Nc1ccc(S(=O)(=O)Nc2ncccn2)cc1 (stereo not drawn)	none (no result: Ba/F3 V617F tox, BaF3 parental, APP transl inh)
Cc1ccc2c(c1)sc(=NC(=O)c1cccs1)n2C	aSyn 5UTR inh 85.4
CC(C)(C)C1C/C(=C/c2ccccn2)C(=O)/C(=C/c2ccccn2)C1 (stereo not drawn)	aSyn 5UTR inh 103, APP transl inh 95
CNc1nc(N)c(C(=O)Nc2cc(C)on2)s1	none
Cc1cc(C(=O)NN=C2CCCCC2)c2ccccc2n1	APP transl inh 79.5 (no result: aSyn 5UTR inh)
CC(=O)Nc1ccc(NC(=O)CSCc2ccccc2Cl)cc1	none (no result: Ba/F3 V617F tox, BaF3 parental, APP transl inh, IEC-6 tox, KLF5 inhibitor)
O=C1CC(c2cc(F)ccc2F)c2cc3c(cc2N1)CCC3 (stereo not drawn)	APP transl inh 83.5
O=[N+]([O-])c1ccc(Cl)cc1Sc1nc2ccccc2o1	aSyn 5UTR inh 69
Cc1ccc(C2=NS(=O)(=O)N(C)C(C(=O)N3CCCCC3)=C2)cc1	none (no result: Ba/F3 V617F tox, BaF3 parental, APP transl inh)
CCCCC(=O)NC(c1ccc(Cl)cc1Cl)c1ccc2cccnc2c1O (stereo not drawn)	aSyn 5UTR inh 92 (no result: Ba/F3 V617F tox, BaF3 parental, APP transl inh)
CC(C)(C)C(=O)Nc1ccc(-c2csnn2)cc1	none (no result: APP transl inh)
O=C(Nc1ccccn1)c1ccc(C(=O)c2ccccc2)cc1	none (no result: Ba/F3 V617F tox, BaF3 parental, APP transl inh, IEC-6 tox, KLF5 inhibitor)
COc1cc(C(=O)Nc2ccc3c(c2)CCN3C(C)=O)cc(OC)c1OC	Ba/F3 V617F tox 78.2, aSyn 5UTR inh 96.9, BaF3 parental 79.2, APP transl inh 81.0, IEC-6 tox 40.1
CC(C)(C)c1ccc(/C=N/Nc2nncn2N)cc1	none (no result: Ba/F3 V617F tox, BaF3 parental, APP transl inh)
COc1ccc(OCC(=O)Nc2ccc(N3CCN(C(=O)c4ccco4)CC3)cc2)cc1	BaF3 parental 89.9
Cc1ccc(Nc2c(-c3ccccn3)nc3cc(C)ccn23)cc1	APP transl inh 59.8
CCC(=O)NC(c1cccs1)c1cc([N+](=O)[O-])c2cccnc2c1O (stereo not drawn)	none (no result: APP transl inh)
Cc1c(N/N=C(\C#N)C(=O)c2ccc(Cl)cc2)c(=O)n(-c2ccccc2)n1C	Ba/F3 V617F tox 31, aSyn 5UTR inh 86, BaF3 parental 62, APP transl inh 73
O=C(c1ccccc1)c1nn(-c2ccc(Cl)cc2)c(=O)cc1C(F)(F)F	BaF3 parental 30
CC(C)C(NC(=S)NCc1ccccc1)C(=O)O (stereo not drawn)	none
COc1ccc(OC)c(NC(=O)Nc2nnc(N3CCC(C)CC3)s2)c1	APP transl inh 47.7
COc1ccc(-c2noc(CCC(=O)NC3CCCCCC3)n2)cc1	none (no result: Ba/F3 V617F tox, BaF3 parental, APP transl inh)
CS(=O)(=O)Nc1ccc(S(=O)(=O)N2CCCC2)cc1	BaF3 parental 90
CSCCC(NC(=O)c1ccc(Cl)cc1Cl)C(=O)NCc1ccncc1 (stereo not drawn)	none (no result: Ba/F3 V617F tox, BaF3 parental, APP transl inh, IEC-6 tox, KLF5 inhibitor)
Cc1ccc2nc(NC(=O)c3ccco3)sc2c1	aSyn 5UTR inh 85.2
COc1ccccc1/C=N/NC(=O)c1c(-c2ccccc2)noc1C	none (no result: Ba/F3 V617F tox, BaF3 parental, APP transl inh)
O=C(c1ccccc1)C(C(=O)N1CCc2ccccc2C1)n1ccccc1=O (stereo not drawn)	none
Cc1cc(NC(=O)c2cncc(Br)c2)ccc1NC(=O)c1cc2ccccc2o1	aSyn 5UTR inh 78.0 (no result: Ba/F3 V617F tox, BaF3 parental, APP transl inh)
O=C(c1ccco1)N(Cc1cccc(Cl)c1)C1CCS(=O)(=O)C1 (stereo not drawn)	none (no result: Ba/F3 V617F tox, BaF3 parental, APP transl inh)
Cc1ccc(/C=N/NC(=O)c2csc3c2CCCC3)cc1	APP transl inh 89.7
Cc1nnsc1-c1nnc(SCC(=O)c2ccc(F)cc2)n1C1CC1	none (no result: APP transl inh)
CCCCN(C)C(=O)CNC(=O)c1nn(-c2ccc(OC)cc2OC)c(=O)c2ccccc12	none (no result: Ba/F3 V617F tox, BaF3 parental, APP transl inh)
N#C/C(=C/c1ccc(N2CCOCC2)o1)c1ccc(Br)cc1	Ba/F3 V617F tox 58, BaF3 parental 62
CC(=O)c1c(C)oc2ccc(N(C(C)=O)S(=O)(=O)c3ccc(F)cc3C)cc12	none (no result: Ba/F3 V617F tox, BaF3 parental, APP transl inh)
COc1ccc(-c2noc(CCCC(=O)NC3CCCC3)n2)cc1	aSyn 5UTR inh 62 (no result: Ba/F3 V617F tox, BaF3 parental, APP transl inh)
O=C(COC(=O)/C=C/c1ccccc1)Nc1cc(C(F)(F)F)ccc1N1CCOCC1	none
COCCC(=O)N1CCCC(CNS(=O)(=O)c2ccc(OC)cc2)C1 (stereo not drawn)	BaF3 parental 90
CS(=O)(=O)c1cccc(NC(=O)C2CCCN2S(=O)(=O)c2ccc(F)cc2)c1 (stereo not drawn)	none (no result: Ba/F3 V617F tox, BaF3 parental, APP transl inh)
Nc1cc(=O)[nH]c(SCCSc2ccccc2F)n1	aSyn 5UTR inh 67.4 (no result: Ba/F3 V617F tox, BaF3 parental, APP transl inh)
S=C(Nc1ccc(Br)cc1)N1CCN(c2ccccn2)CC1	none (no result: Ba/F3 V617F tox, BaF3 parental, APP transl inh)
Cc1nn(Cc2c(F)c(F)c(F)c(F)c2F)c(C)c1NC(=O)c1cccc(COc2ccccc2Cl)c1	none
COc1ccc(C2=[N+](C)CCn3cccc32)c(OC)c1	Ba/F3 V617F tox 77, BaF3 parental 67
Cc1ccc(C)c(NC(=O)CSc2ncnc3nc[nH]c23)c1	none
Cc1ccc2nc(C)c(C(=O)NN=C3CCN(C)CC3)n2c1	APP transl inh 68
COc1cc(NC(=O)N2CCNC2=O)cc(C(=O)Nc2cccc(C(F)(F)F)c2)c1	aSyn 5UTR inh 68 (no result: Ba/F3 V617F tox, BaF3 parental, APP transl inh, IEC-6 tox, KLF5 inhibitor)
Cc1cccc2cc(CN(Cc3cccs3)S(=O)(=O)c3ccc4c(c3)OCCO4)c(=O)[nH]c12	none
Cc1ccc(/C=N/NC(=O)Cc2ccc(Cl)cc2)c(O)c1	aSyn 5UTR inh 66 (no result: Ba/F3 V617F tox, BaF3 parental, APP transl inh)
COC(=O)Cc1c(C)c2ccc(OCc3nn[nH]n3)cc2oc1=O	APP transl inh 78.0
NS(=O)(=O)c1ccc(CCNc2ncnc3sccc23)cc1	Ba/F3 V617F tox 33.1, BaF3 parental 43.0
Cc1nc(-c2ccccc2)sc1C(=O)NN	APP transl inh 73
CC(C)(C)NC(=O)C(OC(=O)Cn1nnc(-c2ccc(F)cc2)n1)c1ccncc1 (stereo not drawn)	BaF3 parental 93
